Only some compounds are listed: those with a hit (about 7.4% of all), similar ones and a draw of the others.
Rab9 promoter act – activators of Rab9 promoter | Huh7 Rab9 promoter-luciferase reporter, luminescence, 24 h | Potency, µM (highest dose often 9.22 µM), inactives show at the top dose activation, negative = inhibition, usual class: activators | actives 2.8% (n = 320,000); also: % of control where 0% means no effect; nearly all actives have a fitted effect of over 60% in size
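Huh7 cells stably carrying a Rab9 promoter-luciferase reporter, 1500 cells per well in OP-MEM I with 10% FBS, treated with compound 24 hours at 37C. Luciferase activity read by luminescence after 10 minutes with Amplite reagent.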
SMN2 splice up – increases expression of the SMN2 splice variant; actives 2.8% (n = 210,000); HEK293 SMN2-luciferase splicing reporter, luminescence, 30-36 h; Potency, µM (doses to about 46.1 µM), for the others: top-dose activity change, positive = activation, most hits filed as activators; also: % of control where 0% means no effect; nearly all actives have a fitted effect of over 55% in size
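HEK293 cells carry an SMN2 […]–luciferase reporter in which exon 7 inclusion puts luciferase in frame. Cells were plated 10-12 h before compound addition, then incubated 30-36 h at 37C. ONE-Glo luminescence was read; sodium butyrate at 4.5 mM final served as control.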
ELG1 genotoxic – inducers of genotoxicity in HEK293T ELG1-luciferase cells. AID 504466. HEK293T ELG1-luciferase reporter, luminescence, 16 h. Potency, µM (titrated, usually from 46 µM), inactives show at the highest dose activity change, positive = activation, hits mostly activators. actives 1.3% (n = 330,000); also: % of control where 0% means no effect; nearly all actives have a fitted effect of over 60% in size
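HEK293T cells expressing luciferase-tagged ELG1 were exposed to compound or DMSO vehicle for 16 hr at 37 °C and 5% CO2. Luciferase activity was then measured with ONE-Glo after 30 min at room temperature.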
KinaseGlo FLuc – blocks Kinase-Glo luciferase, a counter-screen artifact. Q27757. Kinase-Glo luciferase, ATP luminescence, 8 min. Potency, µM (titrated, usually from 38.3 µM), inactives show top-dose activity change, negative = inhibition, most hits filed as inhibitors. actives 0.28% (n = 200,000). AID 1379; also: % is scaled to controls: 0 for no effect and ±100 for the full control effect; nearly all actives have a fitted effect of over 60% in size
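Kinase-Glo luciferase light output from ATP and luciferin was measured with 10 uM ATP, within the enzyme's linear range. Buffer: 50 mM imidazole pH 7.2, 50 mM KCl, 7 mM MgCl2, 0.01% Tween 20, 0.05% BSA; luminescence read after 8 min at ambient temperature.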
NPC1 promoter act – activators of NPC1 promoter; Huh7 NPC1 promoter luciferase reporter, 24 h; actives 2.4% (n = 320,000); Potency, µM (highest dose often 9.22 µM), without a hit: top-dose activation, usual class: activators; also: % of control where 0% means no effect; nearly all actives have a fitted effect of over 60% in size
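Readout is luciferase luminescence, reflecting NPC1 promoter activation in stably transfected Huh7 cells after 24 h compound exposure at 37 °C in reduced-serum medium with 10% FBS.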
FLuc counter – firefly luciferase modulation, counter-screen for miR-21 project | P08659 | purified FLuc, Km substrates, luminescence inhibition | Potency, µM (titrated, usually from 57.5 µM), for inactives: at the top dose activity change, negative = inhibition, actives largely listed as inhibitors | actives 6.9% (n = 360,000) | AID 588342;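 also: plate controls were vehicle for no effect and reference inhibitor for full effect; nearly all actives have a fitted effect of over 55% in size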
Target sequence (P08659 whole entry, looked up): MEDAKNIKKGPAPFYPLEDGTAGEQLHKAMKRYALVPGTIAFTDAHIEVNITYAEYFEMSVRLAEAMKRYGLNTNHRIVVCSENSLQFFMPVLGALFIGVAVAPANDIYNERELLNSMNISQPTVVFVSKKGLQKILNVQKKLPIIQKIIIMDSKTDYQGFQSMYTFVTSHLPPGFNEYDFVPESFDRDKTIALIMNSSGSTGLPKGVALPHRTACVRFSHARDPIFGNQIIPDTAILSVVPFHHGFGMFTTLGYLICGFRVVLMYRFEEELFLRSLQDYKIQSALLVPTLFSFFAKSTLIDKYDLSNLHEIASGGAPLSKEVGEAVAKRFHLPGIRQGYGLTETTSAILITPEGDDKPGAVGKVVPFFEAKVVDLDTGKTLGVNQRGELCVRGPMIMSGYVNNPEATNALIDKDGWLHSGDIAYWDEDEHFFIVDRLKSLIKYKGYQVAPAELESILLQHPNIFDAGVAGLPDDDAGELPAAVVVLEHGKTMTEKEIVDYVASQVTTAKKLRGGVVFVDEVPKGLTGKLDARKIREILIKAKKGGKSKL
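Purified P. pyralis luciferase (10nM final) with 10uM D-luciferin and 10uM ATP (Km levels) in 50mM Tris acetate pH 7.5, 10mM Mg acetate, 0.01% Tween-20, 0.05% BSA; qHTS 6-point titration, ~60 µM downward; luminescence read.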
An asterisk follows results filed as active; ? = inconclusive; / = no result given; [ ] = another dose, or the depositor's remark. Calls follow the shape of the dose curve; as a rule, active = well fitted curve in the direction sought with a large enough effect; inconclusive = small, poorly fitted or top-dose-only effect, or another doubt; inactive = no such curve, though single readings can be large; an effect the other way counts as inactive or inconclusive. Potency is read from the fitted curve at half-maximal effect.

SMILES	Rab9 promoter act	SMN2 splice up	ELG1 genotoxic	KinaseGlo FLuc	NPC1 promoter act	FLuc counter
Cc1ccc2oc(C(=O)N3CCCCCC3)c(C)c2c1	/	/	18µM*	/	2.2µM*	15µM*
COc1ccc(-n2cnc3cc(NCc4cccs4)ccc32)cc1	29%	1%	8%	-5%	?	15µM*
Cc1ccc(C(=O)N2CCCC2)cc1S(=O)(=O)Nc1cccc(C)c1C	-3%	-8%	0%	2%	1%	2%
CC1SCC(NC(=O)c2cccc(Cl)c2)CS1 (configuration not stated)	1%	/	2%	/	5%	-8%
C/C(=C\C(=O)Nc1cc(C)on1)c1ccccc1	27%	?	14%	4%	29%	12µM*
O=C(COC(=O)c1ccccc1Cl)Nc1cccnc1Cl	0%	/	2%	/	0%	?
Cc1nonc1C1CCCN1C(=O)c1cc(COc2ccc(F)cc2Cl)on1 (configuration not stated)	0%	/	3%	0%	1%	?
COc1ccc2c(=O)c(-c3nc(C)cs3)coc2c1	1.3µM*	4.5µM*	?	?	0.63µM*	0.76µM*
Cn1c(-c2nnn(-c3ccc(F)cc3)n2)cc2ccccc21	4µM*	/	5.2µM*	/	?	1.3µM*
CCOC(=O)Cc1csc(NC(=O)c2cccc(N3C(=O)CCC3=O)c2)n1	19%	/	1%	/	-1%	-15%
COc1ccc(C(=O)NCCn2ccc3ccccc32)c(OC)c1	?	29%	?	1%	?	21µM*
O=C(Nc1ccc(NC(=O)c2cccs2)c(Cl)c1)c1cccs1	?	/	?	/	?	17µM*
O=C(COC(=O)c1ccccc1[N+](=O)[O-])c1ccc2c(c1)OCO2	0.32µM*	/	?	/	0.32µM*	0.019µM*
CN(C)c1cccc(C(=O)NNC(=O)CN2C(=O)C3CC=CCC3C2=O)c1 (configuration not stated)	/	/	10µM*	/	/	/
Cc1ccc(Nc2nc(N)nc(COC(=O)C3=COCCO3)n2)cc1	2.8µM*	/	?	/	2µM*	13µM*
COC(=O)[C@H](CCSC)NC(=O)Cn1cnc2c(OCc3ccccc3)ncnc21	/	/	1%	/	/	/
Cc1nn2c(=O)cc(COC(=O)COc3ccc(F)cc3)nc2s1	/	/	/	/	/	-2%
COc1ccc(-c2nc3ncccn3c2Br)cc1	2.5µM*	/	?	3%	?	15µM*
COc1ccc(C)cc1CN(C)c1ccc(S(=O)(=O)N2CCN(C)CC2)cn1	-4%	/	-1%	/	-5%	-1%
CC(=O)n1nc(-c2ccc(Cl)cc2)nc1NCc1ccco1	2.8µM*	/	21µM*	2%	?	-5%
CCc1ccc2oc(-c3cc(N=Cc4cccc(OC)c4O)ccc3O)nc2c1	4µM*	14µM*	?	-8%	4.5µM*	0.43µM*
COc1ccc(-c2nc3ccccc3c(=O)n2O)cc1	6%	/	0%	/	-4%	2%
Cc1cc2nc3ccc(=[N+](C)C)cc-3sc2cc1N	14%	/	-2%	/	12%	17µM*
O=C(Nc1ccc2nc(-c3ccccc3)[nH]c2c1)c1cccs1	?	-23%	?	-4%	20%	5.4µM*
COc1ccc(NC(=O)COc2cccc3c2OC(C)(C)C3)cc1OC	-13%	/	-4%	/	-3%	4%
SMILES	Rab9 promoter act	SMN2 splice up	ELG1 genotoxic	KinaseGlo FLuc	NPC1 promoter act	FLuc counter
CCOC(=O)Cc1csc(NC(=O)Nc2cccc(OC)c2)n1	-1%	/	-2%	/	13%	15µM*
O=C(NC(=S)NCCN1CCOCC1)c1ccc(F)cc1	-3%	?	-1%	1%	-1%	1%
O=C(O)/C=C/c1cnc2ccccc2n1	-4%	9%	1%	1%	1%	4%
O=S(=O)(Nc1cccc(-c2ccc(N3CCOCC3)nn2)c1)c1cc(Cl)ccc1Cl	?	/	?	/	19%	7.6µM*
C(=N\n1cnnc1)/c1cccc(OCCOc2ccccc2)c1	1.4µM*	11µM*	5%	-3%	2.8µM*	?
C/C(=N\NC(=O)c1ccc(CSc2nncn2C)cc1)c1ccc(Cl)cc1	-4%	10%	6%	0%	0%	-12%
COc1ccc(OC)c(NC(=O)c2cc3c(n(-c4ccc(Cl)cc4)c2=O)CC(C)(C)CC3=O)c1	/	-2%	/	/	/	3%
O=C1OCCC1Sc1nnc(-c2ccc(O)cc2)o1 (configuration not stated)	-2%	-6%	1%	-10%	2%	?
CCC(=O)c1ccc(OCC(=O)Nc2ccc3c(c2)OCCO3)cc1	/	/	14%	/	/	/
O=C(Nc1ccc(OCC(=O)N2CCC(Cc3ccccc3)CC2)cc1)c1ccco1	-6%	-12%	-1%	1%	2%	27µM*
CC(=O)c1ccc(NC(=O)c2cccc(NC(=O)c3ccccc3)c2)cc1	29%	/	10%	/	16%	?
CCOC(=O)Cc1csc(NC(=O)c2cccc(OC)c2)n1	0%	-3%	3%	-1%	4%	?
O=C(CCC(=O)Nc1ccc(F)cc1)N/N=C/c1ccncc1	1%	-8%	-1%	-1%	-1%	-3%
O=C(/C=C/c1ccccc1Cl)NCc1ccco1	-22%	24%	9%	-5%	?	24µM*
C/C=C/C(=O)N1CC2(CC(c3cccc(NC(=O)COc4ccc(Cl)cc4)c3)=NO2)C[C@@H]1C(N)=O (some centres not stated)	-6%	/	-4%	/	?	19µM*
O=C(N/N=C/c1ccc2c(c1)OCO2)c1ccc(COc2cccc3cccnc23)cc1	?	7%	0%	0%	18%	5.4µM*
O=C(c1cc2cc(Br)ccc2o1)N1CCCCC1	4µM*	11µM*	?	-6%	2.5µM*	11µM*
COc1cc(C(=O)OC(C)CN2C(C)CCCC2C)cc(OC)c1OC (configuration not stated)	4%	/	-1%	/	-1%	1%
